Results: ChEMBL document CHEMBL4513216, “Probing the Open Global Health Chemical Diversity Library for Multistage-Active Starting Points for Next-Generation Antimalarials” (ACS Infect Dis, 2020)
Among all 69,000 compounds or so, about 8,600 (12%) showed an effect of 50% or more. Only a selection was taken, and strong results are over-represented in it overall.

System: Plasmodium berghei
Test: Screen against P. berghei liver stage (PbLuc), transformed with Luciferase, at 10uM
Format: functional, HepG2
Conditions: tested at 10 uM

| SMILES | INHIBITION |
| --- | --- |
| Cc1n[nH]c(C2CN(C(=O)CCCn3cccn3)CCO2)n1 (stereo not drawn) | -22.1% |
| CCn1cc(CN2CCC(c3nnc(CN(C)C)n3CC)CC2)cn1 | 15.1% |
| Cc1ccc(Oc2nccnc2C2CCN(C(=O)C(C)(C)N)CC2)cc1 | 33.7% |
| CCCc1nc(C)cc(N2CCNC(C(=O)NCc3cccnc3)C2)n1 (stereo not drawn) | 59.1% |
| CC(O)CN(Cc1cccc(C(=O)N(C)C)c1)c1ccccc1 (stereo not drawn) | 60.5% |
| Cc1ccc(Oc2ncccc2C(=O)N(C)CCCN(C)C)c(C)c1 | 13.5% |
| CC(Nc1nc(-c2ccncc2)nc2c1CCNC2)c1ccccc1 (stereo not drawn) | 46.3% |
| CNC(=O)[C@@H]1C[C@H](n2cc(-c3ccc(CN4CC=CC4)cc3)nn2)CN1 | 41.2% |
| CN(C)c1nc2n(c(=O)n1)CCN2C(=O)Nc1ccc(Cl)c(Cl)c1 | 28.4% |
| Cc1nccn1-c1ccc(NS(=O)(=O)c2cnn(C)c2)cn1 | 4.95% |
| CC(=O)NCCN1CCC(c2cccs2)CC1 | -19.4% |
| COCc1ccccc1C(=O)NS(=O)(=O)c1ccc2c(c1)CCC(=O)N2 | 25.5% |
| CCc1cc(CNC(=O)NCC(c2ccco2)N2CCCC2)[nH]n1 (stereo not drawn) | 36.6% |
| Cc1cc(C)n2ncc(CN3CCC(n4cc(CCO)nn4)CC3)c2n1 | 58.6% |
| O=C(c1ccncc1)N(CCO)Cc1cc(Br)ccc1F | 35.6% |
| CC(C)(O)CN1CC(C)(C)CN(C(=O)CCc2ccccc2)CC1=O | 44.9% |
| CCc1cc(OC)c(OC)cc1C(=O)Nc1cccnc1 | 22.6% |
| COc1cccc(CN2CCCC3(CCN(C(=O)c4ccco4)C3)C2)c1 (stereo not drawn) | 69.1% |
| CC(C)NC(=O)N1CCc2onc(C(=O)NCCN(C)C)c2C1 | 95.7% |
| Cn1c(NCC(O)c2ccc(Cl)cc2)c(C#N)c(=O)n(C)c1=O (stereo not drawn) | 19.4% |
| Cc1ccc(C(=O)N2CCN3C[C@H](Oc4cccnc4)C[C@H]3C2)cn1 | 39.3% |
| CC1(c2[nH]ncc2C(N)=O)CCN(S(=O)(=O)c2ccccc2)CC1 | 11.1% |

| SMILES | INHIBITION |
| --- | --- |
| Cc1ccc(O[C@@H]2C[C@H]3CN(C(=O)c4cccnc4)CCN3C2)cc1 | -2.25% |
| CC(=O)N1CCN([C@@H]2CN(C(=O)c3ccccc3)C[C@H]2O)CC1 | 11.8% |
| COCc1ccc(C(=O)N(CCC#N)Cc2ccccn2)cc1 | 44% |
| CN(C)S(=O)(=O)N1CCC(c2ccncn2)CC1 | -9.32% |
| CC(C(=O)Nc1ccc(Cl)cn1)N1CCc2nn(C)c(=O)cc2C1 (stereo not drawn) | 6.23% |
| COc1ccc(S(=O)(=O)N2CCC[C@@H]3CN(C(=O)C4CC4)C[C@@H]32)cc1F | 40.75% |
| Cc1ccc(C2CSCCN2C(=O)NCc2cccnc2)cc1 (stereo not drawn) | 4.66% |
| Cc1nc(-c2ccco2)ccc1C(=O)N1CCn2c(C)nnc2C1 | -17.6% |
| N#Cc1cccc(CN2C(=O)C3(CCNCC3)Nc3ccccc32)c1 | 25.5% |
| Cc1nc(C)n(CC2CCCN2CCc2ccncc2)n1 (stereo not drawn) | -21.985% |
| CCC[C@H]1CN(Cc2ccccc2C#N)C[C@@H]1NS(C)(=O)=O | 49.3% |
| Cc1ccccc1CS(=O)(=O)CC(=O)NCc1ccccc1F | -15.8% |
| CCCn1ccnc1CN1CCCC(CC)(CO)C1 (stereo not drawn) | 0.348% |
| CNc1nc(CNC(=O)Nc2ccccc2OC(C)C)cs1 | 32.3% |
| COCCN1CCCC1(C)c1nc(C)cc(N)n1 (stereo not drawn) | -3.94% |
| CN(Cc1nccs1)C1CCN(c2cccc(-c3cscn3)c2)CC1 | 63.6% |
| CCN1CCCC1CNC(=O)Cc1c(C)n[nH]c1-c1ccc(F)cc1 (stereo not drawn) | 38.8% |
| CN1CCN(C(=O)Cc2ccsc2)Cc2cccnc21 | 64.9% |
| O=C(Cc1ccccc1)N1CCCC2(COCCN(CC3CC3)C2)C1 (stereo not drawn) | 19.5% |
| Cc1cc2nc(SCC(=O)N3CCCC3)n(C(C)C)c(=O)c2[nH]1 | -19.7% |
| CC(C)N(Cc1cccnc1)C(=O)CNc1ccc(C#N)cc1 | -21% |
| COC1CCCN(C(=O)NCC(F)F)C1 (stereo not drawn) | 26.4% |

| SMILES | INHIBITION |
| --- | --- |
| Cn1nc2c(cc1=O)CN(Cc1coc(-c3ccc(F)cc3)n1)CC2 | -0.113% |
| Nc1nc(CNc2ncnc3c2CCN(Cc2ccoc2)CC3)cs1 | 51.8% |
| O[C@@H]1CC(CNCc2ccc(Cl)cc2)(COc2cccnc2)C[C@@H]1O (stereo partly drawn) | -26.2% |
| CC(NC(=O)N(C)Cc1ccncc1)c1cn(-c2ccccc2)nn1 (stereo not drawn) | 60.1% |
| CN(c1ccc(CNC(=O)c2ccc(O)nc2)cc1)C1CCCCC1 | 67.8% |
| CC(C)CC(=O)N1CC(=O)c2sc(NC3CCCCC3)nc2C1 | 10% |
| Cc1nc2c(NC(CC(C)(C)C)c3cccnc3)ncnc2o1 (stereo not drawn) | 34.4% |
| O=C([C@@H]1COC[C@H]2CN(c3ccncn3)C[C@H]21)N1CCCCO1 | -11.6% |
| N#Cc1ccccc1C(=O)NCCC1CN(Cc2ccco2)CCO1 (stereo not drawn) | 23.3% |
| Cc1nc(C)n(CC2CCCCN2Cc2nnc(-c3ccco3)o2)n1 (stereo not drawn) | -9.07% |
| CC(C)NC(=O)Nc1ccc(CS(=O)(=O)C(C)(C)C)cc1 | -8.69% |
| COC1CN(C(=O)CC2CCCC2)CCC(=O)N(C)c2ccccc21 (stereo not drawn) | 11.6% |
| Cc1c(NC(=O)NC(C)CCO)cccc1OC1CCCC1 (stereo not drawn) | -16.9% |
| Cc1cccc(CC(=O)NS(=O)(=O)c2ccc(F)c(F)c2)c1 | 23.5% |
| CCOCC(=O)N1Cc2nccn2CC(CN2CCCC2)C1 (stereo not drawn) | 34.6% |
| CCCc1nc(N2CCCN(c3ccncc3)CC2)c2cnn(C)c2n1 | 39.1% |
| CC(C)CC(=O)NCc1cccc(OCCN(C)C2CCOCC2)c1 | 71.3% |
| CC(CNc1cncc(-n2cccn2)n1)N(C)c1ccccc1 (stereo not drawn) | 10% |
| Cc1cc(C)cc(CN2CCC3(CC2)CC(Nc2ncccn2)CO3)c1 (stereo not drawn) | 50.7% |
| OCC1CCCN1c1cc(NCc2cccc3cccnc23)ncn1 (stereo not drawn) | -21.8% |
| Cc1ccc(C)c(OC2CCN(C(=O)NCC(=O)N3CCCC3)CC2)c1 | -29.5% |
| O=C(CS(=O)(=O)Cc1ccccc1)NC1CCCCNC1=O (stereo not drawn) | 5.7% |

| SMILES | INHIBITION |
| --- | --- |
| Cc1ccc(N2CCCC(NCc3sccc3C)C2)nn1 (stereo not drawn) | 36.1% |
| Cc1cc(C2CCCN(S(=O)(=O)N(C)C)C2)ccn1 (stereo not drawn) | -20.6% |
| CCn1cc(-c2cc(-c3ccn(C)c3)nc(N)c2C#N)cc1C#N | 81.1% |
| CN(C)c1cc(C2CCCN2)ccn1 (stereo not drawn) | 33.54% |
| CC(Cn1cccn1)NC(=O)NCCc1cnn(C)c1 (stereo not drawn) | 49.6% |
| CN(Cc1cc(=O)c(O)co1)C1CCN(c2ccc(F)cc2)CC1 | 53.5% |
| CC(C)C(C)N(C)C(=O)COc1ccccc1C#N (stereo not drawn) | 16.8% |
| CC(C)CCn1[nH]c(CNc2ccccc2)nc1=O | -7.9% |
| CN(C)CC(=O)N1Cc2nnn(C)c2C(COCC2CC2)C1 (stereo not drawn) | 24% |
| CC(NC(=O)NCCCc1n[nH]c(N)c1C#N)c1cccs1 (stereo not drawn) | 58.2% |
| O=C(NCCc1nccs1)c1n[nH]c2c1CCC2 | -147% |
| CC(C)N1CCC(Cc2cc(-c3cccc(C(=O)O)c3)ncn2)CC1 | 23.4% |
| CNC(=O)c1ccc(C(=O)N2CCCC2c2c(C)nn(C)c2C)cn1 (stereo not drawn) | 31.2% |
| CC(C)N(Cc1ccccn1)C(=O)CCOc1cccc(F)c1 | -1.32% |
| Cc1cc(NC(=O)CCn2nc(C)c3ccccc32)n(C(C)C)n1 | 59% |
| Cc1csc(CNCC(C)c2nc3ccccc3o2)n1 (stereo not drawn) | 48.3% |
| CN(Cc1cccnc1)[C@@H]1CN(C(=O)c2ccco2)[C@@H]2CCCO[C@H]12 | 3.17% |
| CCOc1ccc(Cl)c(C(=O)N2CCN(CC(C)(C)O)CC2)n1 | 4.52% |
| COCC1CN(S(=O)(=O)N(C)C)Cc2ncn(CC3CC3)c21 (stereo not drawn) | 5.56% |
| CC(C)(C)c1ncc(CNc2ccccc2SCCC(N)=O)s1 | 83.4% |
| O=C(c1ccco1)N1C[C@@H]2CN(c3ccccn3)C[C@@H]2C1 | 5.04% |
| CN(Cc1cnn(C)c1)C(=O)CN1CCCC(Cn2cncn2)C1 (stereo not drawn) | 7.67% |

| SMILES | INHIBITION |
| --- | --- |
| Cc1[nH]ncc1CCCNC(=O)Nc1ccc2c(c1)OC1(CCCC1)O2 | 70.3% |
| COC[C@@]12CCO[C@@H]1CCN(Cc1sccc1C)C2 | 34% |
| CNS(=O)(=O)c1ccc(CNC(=O)NCC2CCOC2)cc1 (stereo not drawn) | 21.9% |
| CC(=O)C(C)CC(=O)N(Cc1cccc(C)c1)C(C)C (stereo not drawn) | 68.4% |
| NC(=O)NC(=O)CCN1CCN(CC2CC2)c2ccccc21 | 62.4% |
| Cc1nc(C2(O)CCCNCC2)sc1CCOc1ccccc1 (stereo not drawn) | 49.6% |
| CC(C)OCCOCc1cccc(NC(=O)NCC(=O)N(C)C)c1 | 44.4% |
| CC(C)c1nc(C2CCCN2CCN2CCCCC2)no1 (stereo not drawn) | -0.55% |
| Cc1cnn(C2CCCN(C(=O)c3ccc4c(c3)CCC4)C2)c1 (stereo not drawn) | 40.2% |
| CSc1[nH]c(=O)c(C(=O)N2CCCC2C2CCCC2)cc1C#N (stereo not drawn) | 0.672% |
| CN(C(=O)CCNC(=O)NC1CCCCC1)c1ccccc1 | 27.6% |
| COc1ccc(Cl)cc1C(C(=O)O)N(C)Cc1ccon1 (stereo not drawn) | -73.6% |
| CN1CCN(C(=O)c2nc3c(s2)CCCN3C(=O)C2CC2)CC1 | 37.9% |
| Cc1cnn(CC(C)NCc2ccncc2)c1 (stereo not drawn) | -17.6% |
| CC(=O)Nc1nc(C)c(S(=O)(=O)NCCc2ccccn2)s1 | -1.85% |
| CCCN1CCC(NC(=O)c2ccc(F)cc2I)CC1 | 46.8% |
| CC(=O)c1cccc(OCCCC(=O)N(C)Cc2cscn2)c1 | 5.68% |
| CCn1cnnc1C1CCN(C(=O)c2cc(F)ccc2OC)CC1 | 33.3% |
| CC(C)c1csc(C2CCCN(C(=O)c3ccc(=O)n(C)n3)C2)n1 (stereo not drawn) | -7.48% |
| CCc1n[nH]c(C2CN(C(=O)CCc3cccs3)CCO2)n1 (stereo not drawn) | 51.3% |
